{"source": "PubChem BioAssay (NCI)", "note": "The panel holds about 83,000 compounds, 20% with a hit somewhere; the sample as a whole holds those more often.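 Single-dose data. Exposure time 48 hours. Values below 10 considered active.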 A number with no mark means an inactive call. The source made the active and inactive calls.", "data": [{"test_system": "MDA-MB-231 breast", "assay": "NCI-60 one-dose screen, 48 h (100 = growth as untreated, 0 = no growth, -100 = all killed)", "conditions": "10 µM", "values": [{"smiles": "CN(C)c1cccc2c(S(=O)(=O)Nc3cccc(-c4csc(NC(=O)CCCCCN5CCN(c6cc7c(cc6F)C(=O)N(C6CCC(=O)NC6=O)C7=O)CC5)n4)c3)cccc12", "note": "(configuration not stated)", "growth": "98%"}, {"smiles": "CC(=C(c1ccc(OCCN2CCCCC2)cc1)c1ccc(OCCN2CCCCC2)cc1)c1ccccc1", "growth": "4.97% (active)"}, {"smiles": "CC[C@@]1(O)C(=O)OCc2c1cc1n(c2=O)Cc2c-1nc1cc(F)c(C)c3c1c2[C@@H](N)CC3", "growth": "10.8%"}, {"smiles": "O=C(Cn1cc(CSc2nnc3oc4ccccc4n23)nn1)Nc1cccc(Cl)c1", "growth": "63.4%"}, {"smiles": "C=C(C)[C@@H]1CC[C@]2(C(=O)OC)CC[C@]3(C)[C@H](CC[C@@H]4[C@@]5(C)CC[C@H](N)C(C)(C)[C@@H]5CC[C@]43C)[C@@H]12", "growth": "-97.8% (active)"}, {"smiles": "COc1ccc(-c2nc(S(=O)(=O)c3ccc(C)cc3)c(S(C)(=O)=O)o2)cc1", "growth": "-92.4% (active)"}, {"smiles": "CCN1CCN(c2ccc(NC(=O)Nc3ccc(-c4cc(C(=O)NC(C)C)c5ncccc5n4)cc3)cc2C(F)(F)F)CC1", "growth": "-91.9% (active)"}, {"smiles": "C=C[C@H]1[C@H](O[C@@H]2OC(CO)[C@@H](O)[C@H](O)C2OC(=O)c2c(O)cc(O)cc2-c2cccc(O)c2)OC=C2C(=O)OCC[C@H]21", "note": "(some centres not stated)", "growth": "96.1%"}, {"smiles": "COc1ccc(C(C)=C(c2ccc(OCCCN(C)C)cc2)c2ccc(OCCCN(C)C)cc2)cc1", "growth": "-97.4% (active)"}, {"smiles": "CC1(C)CC[C@]23CC[C@]4(C)[C@H](CC[C@@H]5[C@@]6(C)CC[C@H](N)C(C)(C)[C@@H]6CC[C@]54C)[C@H]2[C@H]1OC3=O", "growth": "-96.3% (active)"}, {"smiles": "CCN1CCN(c2ccc(NC(=O)Nc3ccc(-c4cc(C(=O)NC)c5ncccc5n4)cc3)cc2C(F)(F)F)CC1", "growth": "-100% (active)"}, {"smiles": "COc1ccc2[nH]c(O)c(N=NC(=O)c3cc(-c4ccc(C)cc4)nc4ccccc34)c2c1", "growth": "98.3%"}, {"smiles": "O=C(Cn1cc(CSc2nnc3oc4ccccc4n23)nn1)Nc1ccc(Br)cc1", "growth": "35.5%"}, {"smiles": "CN1CCN(c2ccc(Nc3nc(N4CCN(S(=O)(=O)c5ccc(F)cc5)CC4)c4sccc4n3)cc2)CC1", "growth": "-94.6% (active)"}, {"smiles": "COc1ccccc1NCc1ccc(CO)n1-c1ccc(C)cc1", "growth": "91.2%"}, {"smiles": "CC(=C(c1ccc(OCCCN(C)C)cc1)c1ccc(OCCCN(C)C)cc1)c1ccccc1", "growth": "-99.6% (active)"}, {"smiles": "CN1CCN(c2ccc(Nc3nc(NCCCNC(=O)c4ccccc4)c4sccc4n3)cc2)CC1", "growth": "88.6%"}, {"smiles": "CCCCCc1ccc(S(=O)(=O)N(C(C)=O)c2cc(-c3csc(N(C)C(C)=O)n3)ccc2N2CCN(C)CC2)cc1", "growth": "-5.42% (active)"}, {"smiles": "C=C1CC[C@H](C(=C)C)[C@H]2C=C(C)C(=O)C3=C(C(=O)[C@@](C)(O)C3)[C@H]12", "growth": "-70.1% (active)"}, {"smiles": "CC(=O)Nc1nc(-c2ccc(N3CCN(C)CC3)c(NS(=O)(=O)c3cccc4c(N(C)C)cccc34)c2)cs1", "growth": "65%"}, {"smiles": "CNC(=O)c1cccc(N2CCc3c2ccc(NC(=O)Nc2ccc(N4CCN(C)CC4)c(C(F)(F)F)c2)c3F)c1", "growth": "-94.8% (active)"}, {"smiles": "CN1CCN(c2ccc(Nc3nc(N4CCN(S(=O)(=O)c5ccc(Cl)cc5)CC4)c4sccc4n3)cc2)CC1", "growth": "-86.3% (active)"}, {"smiles": "CC1(C)CC[C@]2(C(=O)NCCCNCCCCNCCCN)CC[C@]3(C)C(=CC[C@@H]4[C@@]5(C)Cc6c([nH]c7ccccc67)C(C)(C)[C@@H]5CC[C@]43C)[C@H]2C1", "growth": "-7.91% (active)"}, {"smiles": "C=CC(=O)Nc1nc(-c2cccc(NS(=O)(=O)c3cccc4c(N(C)C)cccc34)c2)cs1", "growth": "-63.8% (active)"}, {"smiles": "COC1CC(Cn2cc(COc3ccc4ccc(=O)oc4c3)nn2)C(OCc2ccccc2)C(OCc2ccccc2)C1OCc1ccccc1", "note": "(configuration not stated)", "growth": "99.7%"}]}, {"test_system": "RXF 393 renal", "assay": "NCI-60 one-dose screen, 48 h (100 = growth as untreated, 0 = no growth, -100 = all killed)", "conditions": "10 µM", "values": [{"smiles": "Cc1ccc(C(=O)NCCCNc2nc(Nc3ccc(N4CCN(C)CC4)cc3)nc3ccsc23)cc1", "growth": "-53.1% (active)"}, {"smiles": "O=C(c1ccc(-n2c(=O)[nH]c3ccccc3c2=O)cc1)N1CCOCC1", "growth": "127%"}, {"smiles": "O=S(=O)(c1ccc(Cl)cc1)c1nc(-c2ccccc2)oc1S(=O)(=O)c1ccc(Cl)cc1", "growth": "7.97% (active)"}, {"smiles": "Cc1ccc(C(C)C)cc1NC(=O)c1ccccc1N(C)C", "growth": "85.2%"}, {"smiles": "COc1ccc2[nH]c(O)c(N=NC(=O)COc3ccc(NC(=O)Nc4ccc(Cl)c(Cl)c4)cc3)c2c1", "growth": "-87.5% (active)"}, {"smiles": "COc1cccc(-c2nn(-c3ccccc3)cc2-c2ccnc(NCCCNC(=O)Nc3ccc(F)cc3)c2)c1", "growth": "0.912% (active)"}, {"smiles": "CN1CCN(c2ccc(Nc3nc(NCCCNC(=O)c4ccc(F)cc4)c4sccc4n3)cc2)CC1", "growth": "10.8%"}, {"smiles": "CC1(C)CC[C@]2(C(=O)Nc3ccccc3)CC[C@]3(C)C(=CC[C@@H]4[C@@]5(C)CC[C@H](N)C(C)(C)[C@@H]5CC[C@]43C)[C@H]2C1", "growth": "59.8%"}, {"smiles": "C[C@H]1[C@H](C)CC[C@]2(COC(=O)CCC(=O)NCC#CCN3CCNCC3)CC[C@]3(C)C(=CC[C@@H]4[C@@]5(C)CCCNC(C)(C)[C@@H]5CC[C@]43C)[C@H]12", "growth": "50.3%"}, {"smiles": "O=C(Nc1ccncc1)c1ccc(-n2c(=O)[nH]c3ccccc3c2=O)cc1", "growth": "88.9%"}, {"smiles": "Cc1ccc(C(C)C)cc1NC(=O)c1ccccc1O", "growth": "57.3%"}, {"smiles": "CCCS(=O)(=O)c1oc(-c2ccc(F)cc2)nc1S(=O)(=O)c1ccc(F)cc1", "growth": "-97.5% (active)"}, {"smiles": "CN(C)c1cccc2c(S(=O)(=O)Nc3cccc(-c4csc(NC(=O)CCCCCN5CCN(c6cc7c(cc6F)C(=O)N(C6CCC(=O)NC6=O)C7=O)CC5)n4)c3)cccc12", "note": "(configuration not stated)", "growth": "89.7%"}, {"smiles": "CC(=C(c1ccc(OCCN2CCCCC2)cc1)c1ccc(OCCN2CCCCC2)cc1)c1ccccc1", "growth": "-66.2% (active)"}, {"smiles": "CC[C@@]1(O)C(=O)OCc2c1cc1n(c2=O)Cc2c-1nc1cc(F)c(C)c3c1c2[C@@H](N)CC3", "growth": "-77.2% (active)"}, {"smiles": "O=C(Cn1cc(CSc2nnc3oc4ccccc4n23)nn1)Nc1cccc(Cl)c1", "growth": "76.8%"}, {"smiles": "C=C(C)[C@@H]1CC[C@]2(C(=O)OC)CC[C@]3(C)[C@H](CC[C@@H]4[C@@]5(C)CC[C@H](N)C(C)(C)[C@@H]5CC[C@]43C)[C@@H]12", "growth": "-96% (active)"}, {"smiles": "COc1ccc(-c2nc(S(=O)(=O)c3ccc(C)cc3)c(S(C)(=O)=O)o2)cc1", "growth": "-95.1% (active)"}, {"smiles": "CCN1CCN(c2ccc(NC(=O)Nc3ccc(-c4cc(C(=O)NC(C)C)c5ncccc5n4)cc3)cc2C(F)(F)F)CC1", "growth": "-96% (active)"}, {"smiles": "C=C[C@H]1[C@H](O[C@@H]2OC(CO)[C@@H](O)[C@H](O)C2OC(=O)c2c(O)cc(O)cc2-c2cccc(O)c2)OC=C2C(=O)OCC[C@H]21", "note": "(some centres not stated)", "growth": "104%"}, {"smiles": "COc1ccc(C(C)=C(c2ccc(OCCCN(C)C)cc2)c2ccc(OCCCN(C)C)cc2)cc1", "growth": "-94.6% (active)"}, {"smiles": "CC1(C)CC[C@]23CC[C@]4(C)[C@H](CC[C@@H]5[C@@]6(C)CC[C@H](N)C(C)(C)[C@@H]6CC[C@]54C)[C@H]2[C@H]1OC3=O", "growth": "-95.6% (active)"}, {"smiles": "CCN1CCN(c2ccc(NC(=O)Nc3ccc(-c4cc(C(=O)NC)c5ncccc5n4)cc3)cc2C(F)(F)F)CC1", "growth": "-94.4% (active)"}, {"smiles": "COc1ccc2[nH]c(O)c(N=NC(=O)c3cc(-c4ccc(C)cc4)nc4ccccc34)c2c1", "growth": "92.4%"}, {"smiles": "O=C(Cn1cc(CSc2nnc3oc4ccccc4n23)nn1)Nc1ccc(Br)cc1", "growth": "6.71% (active)"}, {"smiles": "CN1CCN(c2ccc(Nc3nc(N4CCN(S(=O)(=O)c5ccc(F)cc5)CC4)c4sccc4n3)cc2)CC1", "growth": "-89.1% (active)"}, {"smiles": "COc1ccccc1NCc1ccc(CO)n1-c1ccc(C)cc1", "growth": "107%"}, {"smiles": "CC(=C(c1ccc(OCCCN(C)C)cc1)c1ccc(OCCCN(C)C)cc1)c1ccccc1", "growth": "-96.7% (active)"}, {"smiles": "CN1CCN(c2ccc(Nc3nc(NCCCNC(=O)c4ccccc4)c4sccc4n3)cc2)CC1", "growth": "2.61% (active)"}, {"smiles": "CCCCCc1ccc(S(=O)(=O)N(C(C)=O)c2cc(-c3csc(N(C)C(C)=O)n3)ccc2N2CCN(C)CC2)cc1", "growth": "-69.7% (active)"}, {"smiles": "C=C1CC[C@H](C(=C)C)[C@H]2C=C(C)C(=O)C3=C(C(=O)[C@@](C)(O)C3)[C@H]12", "growth": "-82.7% (active)"}, {"smiles": "CC(=O)Nc1nc(-c2ccc(N3CCN(C)CC3)c(NS(=O)(=O)c3cccc4c(N(C)C)cccc34)c2)cs1", "growth": "19.6%"}, {"smiles": "CNC(=O)c1cccc(N2CCc3c2ccc(NC(=O)Nc2ccc(N4CCN(C)CC4)c(C(F)(F)F)c2)c3F)c1", "growth": "-85.3% (active)"}, {"smiles": "CN1CCN(c2ccc(Nc3nc(N4CCN(S(=O)(=O)c5ccc(Cl)cc5)CC4)c4sccc4n3)cc2)CC1", "growth": "-95.7% (active)"}, {"smiles": "CC1(C)CC[C@]2(C(=O)NCCCNCCCCNCCCN)CC[C@]3(C)C(=CC[C@@H]4[C@@]5(C)Cc6c([nH]c7ccccc67)C(C)(C)[C@@H]5CC[C@]43C)[C@H]2C1", "growth": "78.1%"}, {"smiles": "C=CC(=O)Nc1nc(-c2cccc(NS(=O)(=O)c3cccc4c(N(C)C)cccc34)c2)cs1", "growth": "-98.7% (active)"}, {"smiles": "COC1CC(Cn2cc(COc3ccc4ccc(=O)oc4c3)nn2)C(OCc2ccccc2)C(OCc2ccccc2)C1OCc1ccccc1", "note": "(configuration not stated)", "growth": "80.1%"}]}]}
